An excerpt weighted towards active compounds, which were near 1.7% of everything screened.
HEK293 tox: qHTS of GLP-1 Receptor Inverse Agonists: Cytotox Screen; HEK293 cAMP-luciferase reporter cells, luminescence, 24 h; Potency, µM (doses to about 38.3 µM), for inactives: at the top dose activity change, negative = inhibition, most hits filed as inhibitors; actives 0.13% (n = 410,000); AID 624418, 2012;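 also: loss of luciferase light is scored as toxicity; % is scaled to controls: 0 for no effect and ±100 for the full control effect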
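A 23 nL compound transfer followed 12 hours of cell culture at 37 deg C; exposure then lasted 24 hr. Luciferase assay detection reagent was dispensed and plates read for luminescence after a 12 min room-temperature wait.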
GLP-1R agonist: qHTS of GLP-1 Receptor Agonists. Glucagon-like peptide 1 receptor (Homo sapiens), P43220. HEK293 GLP-1R CRE-luciferase, luminescence, 4-6 h; cells express a hypersensitive GLP-1R form. Potency, µM (titrated, usually from 45.6 µM), inactives show at the highest dose activation, most hits filed as activators. actives 0.007% (n = 380,000); also: % of control where 0% means no effect
Target sequence (P43220 whole entry, looked up): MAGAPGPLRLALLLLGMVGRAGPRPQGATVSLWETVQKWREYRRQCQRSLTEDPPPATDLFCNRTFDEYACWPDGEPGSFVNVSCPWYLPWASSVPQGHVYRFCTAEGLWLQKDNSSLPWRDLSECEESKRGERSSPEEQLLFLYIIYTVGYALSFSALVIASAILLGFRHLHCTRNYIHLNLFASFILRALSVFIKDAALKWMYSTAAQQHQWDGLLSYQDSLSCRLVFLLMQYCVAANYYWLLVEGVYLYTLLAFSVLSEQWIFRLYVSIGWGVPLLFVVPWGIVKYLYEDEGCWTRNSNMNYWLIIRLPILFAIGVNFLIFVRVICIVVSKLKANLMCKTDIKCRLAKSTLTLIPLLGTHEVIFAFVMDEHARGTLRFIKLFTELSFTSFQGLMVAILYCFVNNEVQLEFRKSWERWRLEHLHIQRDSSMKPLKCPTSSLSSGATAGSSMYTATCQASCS
PTHR1 ag: qHTS for PTHR1 Agonists: Primary Screen. AID 743266, 2014. HEK293 GP2 PTHR1 cells, GloSensor cAMP luminescence, 1 h. actives 0.075% (n = 410,000). Potency, µM (top dose mostly 115 µM), inactives show at the top dose activation, most hits filed as activators; also: nearly all actives have a fitted effect of over 55% in size
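HEK-293-derived GP2 cells expressing PTHR1 and a GloSensor cAMP reporter, 3,000/well, plated overnight, given luciferin plus IBMX (each 0.5 mM as added) for 1 h at 37 °C, then compound for 1 h at 37 °C. Luminescence was read after 15 min at room temperature.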
GLP-1R inv ag: qHTS of GLP-1 Receptor Inverse Agonists (Inhibition Mode) | HEK293 GLP-1R CRE-luciferase, luminescence, 24 h; GLP-1R form is constitutively active | Potency, µM (doses to about 38.3 µM), without a hit: at the highest dose activity change, negative = inhibition, most hits filed as inhibitors | actives 1.6% (n = 410,000); also: % is scaled to controls: 0 for no effect and ±100 for the full control effect; nearly all actives have a fitted effect of over 55% in size
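Using stably transfected HEK293 (constitutively active GLP-1R, cAMP-luciferase reporter), compounds were incubated 24 hr and luciferase measured by luminescence.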
* marks the source's active call; other numbers are inactive results; i = inactive; ? = inconclusive; . = no result shown; [ ] = another dose, or the depositor's remark. Calls follow the shape of the dose curve; as a rule, active = well fitted curve in the direction sought with a large enough effect; inconclusive = small, poorly fitted or top-dose-only effect, or another doubt; inactive = no such curve, though single readings can be large; an effect the other way counts as inactive or inconclusive. Potency is read from the fitted curve at half-maximal effect.

SMILES | HEK293 tox | GLP-1R agonist | PTHR1 ag | GLP-1R inv ag
COc1ccc(CN(C)CC2CCCN(CCc3ccc(Cl)cc3)C2)cc1OC (stereo unspecified) | -26% | 0% | -17% | ?
O=C(Nc1ccc(/C=C/c2nc3ccccc3o2)cc1)c1cccc(C(F)(F)F)c1 | 8% | -1% | -10%[57.5 µM] | 3.2µM*
O=C(NNc1ccccc1)C(=O)NNS(=O)(=O)c1ccc([N+](=O)[O-])cc1 | ? | 0% | i | 3.2µM*
O=C(O)CC1NC(=S)N(Cc2ccccc2)C1=O (stereo unspecified) | ? | -3% | i | 7.9µM*
O=C(Nc1cccc(-c2nnc(-c3ccco3)o2)c1)c1ccccc1 | -24% | 7% | -24% | -46%
CC(=C/c1ccccc1)/C=N/NC(=O)c1nnn(-c2nonc2N)c1CN1CCC(C)CC1 | -23% | 15% | -3% | 4µM*
COC(=O)c1ccc(Cl)cc1NC(=O)N1CCC(CN2CCC(C)CC2)CC1 | 7% | . | 6% | -9%
Cc1ccc(C)c(N2CCN(Cc3csc(C)c3)CC2)c1 | -3% | . | -8% | ?
O=C(COC(=O)CC(c1ccccc1)c1ccccc1)NCc1ccc(Cl)cc1 | 6% | -5% | -26% | 11µM*
Cc1cccc(N(CC(=O)Nc2ccccc2C(F)(F)F)S(=O)(=O)c2ccccc2)c1C | 1% | -6% | i | 11µM*
CC(C)Cn1c(-c2ccccc2)nc2ccccc2c1=O | -6% | 7% | -2% | 2.8µM*
Cc1ccc(NC(=O)NC2CCCc3ccccc32)cc1 (stereo unspecified) | -6% | 4% | i | ?
COc1ccc(-c2cn[nH]c2-c2ccc(OCc3ccccc3)cc2O)cc1 | ? | 2% | -14% | 3.5µM*
CCN1CCN(c2nc(-c3ccccc3)nc3ccccc23)CC1 | -11% | 1% | -11% | ?
O=C(OCc1cccc(C(F)(F)F)c1)c1cc([N+](=O)[O-])ccc1N1CCOCC1 | -9% | 23% | -26% | 10µM*
COc1cc(/C=N/Nc2nc(C)cc(C)n2)ccc1OC(=O)c1ccco1 | -9% | 3% | i | 13%
COCCn1c(COc2ccc(C)cc2)nc2ccccc21 | -5% | 7% | -3%[57.5 µM] | ?
Cc1ccc(C)c(NC(=O)Cn2c(=O)n(Cc3ccc4c(c3)OCO4)c(=O)c3oc4ccccc4c32)c1 | 6% | . | 18% | 5%
COc1cccc(NC(=O)Cn2cc(C(=O)C3CCCCC3)c3ccccc32)c1 | -14% | . | -10% | ?
N#CC(c1cccc([N+](=O)[O-])c1)C(CC(=O)c1ccccc1)c1ccccc1 (stereo unspecified) | 11% | -1% | -15% | ?
CC(Oc1ccccc1)C(=O)N1CCN=C1SCc1ccccc1F (stereo unspecified) | -6% | 12% | i | 4µM*
Cc1cc2c(cc1C)CSC(c1c(O)ccc3ccccc13)SC2 | ? | 1% | -3% | 13µM*
CCCCS/C(N)=N/N=C/c1cc(C)ccc1O | -14% | 35% | i | 10µM*
Cc1nc(Nc2nc3ccccc3o2)nc(C)c1C | 1% | -1% | -27% | ?
Cc1ccc(CNC(=O)c2cc(C)nc3c2c(C)nn3-c2ccc(C)cc2)cc1 | 9% | . | -24% | -7%
SMILES | HEK293 tox | GLP-1R agonist | PTHR1 ag | GLP-1R inv ag
O=C(NCCc1ccc(Cl)cc1)C(=O)NCC(c1cccs1)S(=O)(=O)c1ccccc1 (stereo unspecified) | -17% | . | -74% | -1%
COc1ccc(OC)c(/C=C(\C#N)c2nc(-c3ccc(F)cc3)cs2)c1 | 15% | . | -2% | 16%
COc1cc(OC)c(NC(=O)c2c(C)nn(-c3ccc(C)cc3)c2-n2cccc2)cc1Cl | 0% | -3% | -21% | -6%
CC(SCc1ccccc1)C(=O)N/N=C/c1cc2c(cc1Br)OCO2 (stereo unspecified) | 76% | 1% | -14% | 10µM*
O=C(NNC(=O)c1ccc(Cl)cc1Cl)Nc1ccccc1 | 3% | -5% | -2% | 4%
COc1ccccc1NS(=O)(=O)c1cc([N+](=O)[O-])ccc1N/N=C/c1c[nH]c2ccccc12 | -23% | 0% | i | 5µM*
CC1=C(C(=O)N2CCN(c3cccc(Cl)c3)CC2)C2(CCCCC2)OC1=O | -7% | -2% | -9% | -5%
CC(C(=O)Nc1cccc([N+](=O)[O-])c1)N1CCN(C/C=C/c2ccccc2)CC1 (stereo unspecified) | -28% | 11% | -19% | 10µM*
CC(C)(C)C(=O)/C(=C/c1ccc(Cl)cc1)n1cncn1 | -8% | -4% | -45% | 4µM*
Cc1nc(SCC(=O)NC(C)(C#N)C2CC2)c2c(-c3cccs3)csc2n1 (stereo unspecified) | -19% | 3% | -3% | 6.3µM*
CN(C)c1ccc(CN(Cc2ccco2)C(=O)c2ccc(C(C)(C)C)cc2)cc1 | 0% | . | -25% | 11µM*
CCCCC(=NCCc1c(C)[nH]c2ccccc12)C1=C(O)CC(c2ccccc2)CC1=O (stereo unspecified) | ? | -2% | -11% | ?
CCCCCCCCN1C(=O)[C@H](CC(=O)NCCc2ccccc2OC)C[C@@]2(C(=O)OCC)CCC=C12 | -14% | . | -7% | 13µM*
Cc1cccc(N2CCN(C(=O)c3ccc4[nH]c(C)c(C)c4c3)CC2)c1C | -16% | 11% | i | 2.5µM*
CN(C)CCNC(=O)c1cc2sc3ccccc3c2s1 | ? | 2% | i | 3.2µM*
CCCCN1C(=O)c2[nH]nc(-c3ccccc3O)c2C1c1ccc(OCc2ccccc2)cc1 (stereo unspecified) | -5% | . | 22µM* | ?
O=C1NCC(c2ccccc2)C1C(=O)N/N=C\c1ccc(-c2ccc(Cl)c(Cl)c2)o1 (stereo unspecified) | ? | -5% | i | 10µM*
Cc1c(C#N)c(NC(=O)CCl)n(Cc2cccs2)c1C | ? | -1% | -16% | 5.6µM*
COc1cccc(C2C(C#N)=C(N)OC3=C2C(=O)CC(c2ccco2)C3)c1OCc1ccc(F)cc1 (stereo unspecified) | 8% | 1% | i | ?

Bioassay records: PubChem BioAssay, National Center for Advancing Translational Sciences (NCATS)
